# Laboratory results from paper PMC7862700, “An all-to-all approach to the identification of sequence-specific readers for epigenetic DNA modifications on cytosine”.
# Key:
# Test in all cases: DAPPL (digital affinity profiling via proximity ligation, sequencing); 10 mM Tris-HCl pH 7.5, 50 mM NaCl, 1 mM DTT, 4% glycerol, room temperature, 30 min; GST-TFs on glutathione beads, 16-mer random dsDNA library, 0.1% formaldehyde crosslink after washing; high values mean tight binding
# [1] = biological target: T1, FLI1 (Homo sapiens, UniProt Q01543 1-452); conditions: protein: recombinant; tags: N-terminal GST; dsDNA, one strand shown
# T1 sequence: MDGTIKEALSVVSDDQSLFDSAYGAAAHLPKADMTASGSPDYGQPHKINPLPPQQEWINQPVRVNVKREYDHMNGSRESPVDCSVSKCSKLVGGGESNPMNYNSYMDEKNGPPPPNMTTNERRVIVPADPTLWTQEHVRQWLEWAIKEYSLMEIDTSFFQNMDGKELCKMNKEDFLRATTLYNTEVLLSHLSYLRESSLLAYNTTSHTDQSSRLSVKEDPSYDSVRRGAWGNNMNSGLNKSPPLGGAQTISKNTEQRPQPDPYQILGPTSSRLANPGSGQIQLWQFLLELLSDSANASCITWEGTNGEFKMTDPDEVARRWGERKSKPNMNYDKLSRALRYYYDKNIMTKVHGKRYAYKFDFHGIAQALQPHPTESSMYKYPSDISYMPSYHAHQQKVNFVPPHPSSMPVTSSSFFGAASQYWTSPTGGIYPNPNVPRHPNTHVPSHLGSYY
# Summary of the method: (§1)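 Human transcription factors were made in yeast as GST fusions, captured on glutathione beads and barcoded with DNA. With a tag-only sample included, the pool was incubated with 200 nmole of a random double-stranded 16-mer DNA library in Tris/NaCl/DTT/glycerol buffer at room temperature for 30 min, then crosslinked with 0.1% formaldehyde after washing, ligated by proximity, amplified and sequenced. For binding signal, each hexamer's read frequency for a factor is divided by its frequency for the tag-only sample.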
# [2] = biological target: T2, ELK1 (Homo sapiens, UniProt P19419 1-428); conditions: protein: recombinant; tags: N-terminal GST; dsDNA, one strand shown
# T2 sequence: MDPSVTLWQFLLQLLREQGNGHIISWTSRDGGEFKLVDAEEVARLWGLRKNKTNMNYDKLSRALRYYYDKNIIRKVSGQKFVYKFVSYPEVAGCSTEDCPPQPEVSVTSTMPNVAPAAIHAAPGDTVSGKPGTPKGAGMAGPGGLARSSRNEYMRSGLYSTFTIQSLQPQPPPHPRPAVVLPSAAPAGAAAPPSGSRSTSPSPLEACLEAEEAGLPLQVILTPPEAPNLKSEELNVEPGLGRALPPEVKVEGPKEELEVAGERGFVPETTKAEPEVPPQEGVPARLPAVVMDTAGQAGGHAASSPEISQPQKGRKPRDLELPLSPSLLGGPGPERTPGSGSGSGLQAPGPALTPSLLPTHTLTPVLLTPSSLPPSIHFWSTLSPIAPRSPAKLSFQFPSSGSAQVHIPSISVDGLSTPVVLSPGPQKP
# Summary of the method: as §1
# [3] = biological target: T3, GABPA (Homo sapiens, UniProt Q06546 1-454); conditions: protein: recombinant; tags: N-terminal GST; dsDNA, one strand shown
# T3 sequence: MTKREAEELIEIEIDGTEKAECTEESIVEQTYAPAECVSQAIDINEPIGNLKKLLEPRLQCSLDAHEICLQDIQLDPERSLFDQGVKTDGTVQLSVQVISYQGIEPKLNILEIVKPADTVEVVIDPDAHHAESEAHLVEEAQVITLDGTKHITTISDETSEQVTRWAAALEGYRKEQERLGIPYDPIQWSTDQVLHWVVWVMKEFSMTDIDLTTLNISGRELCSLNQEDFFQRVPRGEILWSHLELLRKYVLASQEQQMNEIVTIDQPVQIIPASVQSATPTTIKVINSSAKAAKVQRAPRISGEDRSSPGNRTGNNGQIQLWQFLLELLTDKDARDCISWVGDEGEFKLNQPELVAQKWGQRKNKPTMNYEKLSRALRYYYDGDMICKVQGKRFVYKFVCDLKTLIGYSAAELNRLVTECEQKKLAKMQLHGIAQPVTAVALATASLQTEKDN
# Summary of the method: as §1
# [4] = biological target: T4, ERG (Homo sapiens, UniProt P11308 1-479); conditions: protein: recombinant; tags: N-terminal GST; dsDNA, one strand shown
# T4 sequence: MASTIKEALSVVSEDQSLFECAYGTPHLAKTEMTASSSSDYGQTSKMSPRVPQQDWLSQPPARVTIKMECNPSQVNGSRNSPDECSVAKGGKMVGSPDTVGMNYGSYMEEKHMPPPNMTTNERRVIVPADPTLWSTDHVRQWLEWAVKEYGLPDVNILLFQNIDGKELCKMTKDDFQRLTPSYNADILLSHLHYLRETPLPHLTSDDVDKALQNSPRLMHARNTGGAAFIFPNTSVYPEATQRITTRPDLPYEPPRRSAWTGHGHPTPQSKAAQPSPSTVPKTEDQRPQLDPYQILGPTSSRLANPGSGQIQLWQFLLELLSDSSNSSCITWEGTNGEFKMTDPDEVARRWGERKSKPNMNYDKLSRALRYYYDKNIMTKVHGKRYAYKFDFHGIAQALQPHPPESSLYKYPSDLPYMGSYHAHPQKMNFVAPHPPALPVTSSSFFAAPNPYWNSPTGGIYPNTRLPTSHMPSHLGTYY
# Summary of the method: as §1
# [5] = biological target: ELF1 (Homo sapiens, UniProt P32519 1-619); conditions: protein: recombinant; tags: N-terminal GST; dsDNA, one strand shown
# Sequence of ELF1 (P32519 whole entry): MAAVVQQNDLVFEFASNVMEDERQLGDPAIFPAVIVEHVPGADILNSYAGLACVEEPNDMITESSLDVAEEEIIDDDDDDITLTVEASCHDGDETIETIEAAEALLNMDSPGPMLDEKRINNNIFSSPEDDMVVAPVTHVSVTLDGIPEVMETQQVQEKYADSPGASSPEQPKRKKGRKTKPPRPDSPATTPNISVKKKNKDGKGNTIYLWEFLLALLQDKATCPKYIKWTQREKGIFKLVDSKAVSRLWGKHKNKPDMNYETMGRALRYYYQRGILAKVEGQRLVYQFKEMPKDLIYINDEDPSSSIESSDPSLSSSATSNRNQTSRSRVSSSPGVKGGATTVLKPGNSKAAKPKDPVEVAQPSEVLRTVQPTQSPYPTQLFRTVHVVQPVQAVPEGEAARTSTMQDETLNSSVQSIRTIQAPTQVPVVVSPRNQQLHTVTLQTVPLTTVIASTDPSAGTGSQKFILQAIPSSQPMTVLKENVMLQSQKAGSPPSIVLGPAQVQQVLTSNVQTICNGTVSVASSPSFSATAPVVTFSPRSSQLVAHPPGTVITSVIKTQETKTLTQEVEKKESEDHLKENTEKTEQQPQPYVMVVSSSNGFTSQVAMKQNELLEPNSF
# Summary of the method: as §1
# [6] = biological target: T5, EHF (Homo sapiens, UniProt Q9NZC4 1-300); conditions: protein: recombinant; tags: N-terminal GST; dsDNA, one strand shown
# T5 sequence: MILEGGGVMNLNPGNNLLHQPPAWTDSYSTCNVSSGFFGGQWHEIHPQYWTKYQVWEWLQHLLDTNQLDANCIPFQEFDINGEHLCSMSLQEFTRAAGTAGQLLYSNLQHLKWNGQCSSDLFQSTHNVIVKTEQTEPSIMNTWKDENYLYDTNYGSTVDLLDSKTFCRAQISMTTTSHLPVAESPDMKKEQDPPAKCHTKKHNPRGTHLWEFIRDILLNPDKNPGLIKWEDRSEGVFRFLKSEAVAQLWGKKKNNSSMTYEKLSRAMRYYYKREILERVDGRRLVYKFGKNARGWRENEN
# Summary of the method: as §1
# [7] = biological target: SPI1 (Homo sapiens, UniProt P17947 1-270); conditions: protein: recombinant; tags: N-terminal GST; dsDNA, one strand shown
# Summary of the method: as §1
# [8] = biological target: SPIB (Homo sapiens, UniProt Q01892 1-262); conditions: protein: recombinant; tags: N-terminal GST; dsDNA, one strand shown
# Sequence of SPIB (Q01892 whole entry): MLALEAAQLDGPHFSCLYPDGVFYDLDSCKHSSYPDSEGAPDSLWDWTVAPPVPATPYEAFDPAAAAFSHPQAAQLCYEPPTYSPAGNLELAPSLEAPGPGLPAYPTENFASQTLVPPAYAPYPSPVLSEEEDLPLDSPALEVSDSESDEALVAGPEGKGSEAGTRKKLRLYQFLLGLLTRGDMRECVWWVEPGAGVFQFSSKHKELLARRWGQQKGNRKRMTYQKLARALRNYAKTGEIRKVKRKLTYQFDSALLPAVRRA
# Summary of the method: as §1
# [9] = biological target: T6, ELK3 (Homo sapiens, UniProt P41970 1-407); conditions: protein: recombinant; tags: N-terminal GST; dsDNA, one strand shown
# T6 sequence: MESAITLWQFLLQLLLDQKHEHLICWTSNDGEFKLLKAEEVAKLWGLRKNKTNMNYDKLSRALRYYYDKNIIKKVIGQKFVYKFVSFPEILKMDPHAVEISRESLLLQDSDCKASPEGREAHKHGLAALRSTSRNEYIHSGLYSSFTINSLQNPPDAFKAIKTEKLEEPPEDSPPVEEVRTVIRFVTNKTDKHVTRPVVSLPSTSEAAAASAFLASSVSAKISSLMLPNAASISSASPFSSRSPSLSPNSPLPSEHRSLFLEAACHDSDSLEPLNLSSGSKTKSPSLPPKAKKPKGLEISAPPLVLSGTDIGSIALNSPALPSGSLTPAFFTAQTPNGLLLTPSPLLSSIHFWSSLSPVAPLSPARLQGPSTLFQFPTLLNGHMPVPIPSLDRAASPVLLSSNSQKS
# Summary of the method: as §1
# [10] = biological target: T7, FEV (Homo sapiens, UniProt Q99581 1-238); conditions: protein: recombinant; tags: N-terminal GST; dsDNA, one strand shown
# T7 sequence: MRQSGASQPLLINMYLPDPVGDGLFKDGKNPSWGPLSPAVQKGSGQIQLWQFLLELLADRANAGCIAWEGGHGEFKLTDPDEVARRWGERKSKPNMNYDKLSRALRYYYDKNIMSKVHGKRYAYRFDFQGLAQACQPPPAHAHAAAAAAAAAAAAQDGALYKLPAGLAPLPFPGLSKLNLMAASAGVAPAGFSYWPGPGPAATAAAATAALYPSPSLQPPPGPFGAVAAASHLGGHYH
# Summary of the method: as §1
# [11] = biological target: ETV5 (Homo sapiens, UniProt P41161 1-510); conditions: protein: recombinant; tags: N-terminal GST; dsDNA, one strand shown
# Sequence of ETV5 (P41161 whole entry): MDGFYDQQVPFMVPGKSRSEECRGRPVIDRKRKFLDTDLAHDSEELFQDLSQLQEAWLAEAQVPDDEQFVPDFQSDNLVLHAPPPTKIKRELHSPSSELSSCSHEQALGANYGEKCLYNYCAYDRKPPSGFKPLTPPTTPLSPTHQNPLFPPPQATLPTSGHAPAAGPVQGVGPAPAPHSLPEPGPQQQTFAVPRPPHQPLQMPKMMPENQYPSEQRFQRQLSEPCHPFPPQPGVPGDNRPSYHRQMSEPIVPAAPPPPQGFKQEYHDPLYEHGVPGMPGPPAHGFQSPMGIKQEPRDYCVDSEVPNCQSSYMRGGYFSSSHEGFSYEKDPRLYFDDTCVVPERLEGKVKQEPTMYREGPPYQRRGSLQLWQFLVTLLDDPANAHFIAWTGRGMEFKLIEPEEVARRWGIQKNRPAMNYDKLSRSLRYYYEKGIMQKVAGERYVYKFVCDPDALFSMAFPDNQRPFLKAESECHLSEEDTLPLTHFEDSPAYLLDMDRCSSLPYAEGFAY
# Summary of the method: as §1
# [12] = biological target: HSF1 (Homo sapiens, UniProt Q00613 1-529); conditions: protein: recombinant; tags: N-terminal GST; chain copies: 3; dsDNA, one strand shown
# Sequence of HSF1 (Q00613 whole entry): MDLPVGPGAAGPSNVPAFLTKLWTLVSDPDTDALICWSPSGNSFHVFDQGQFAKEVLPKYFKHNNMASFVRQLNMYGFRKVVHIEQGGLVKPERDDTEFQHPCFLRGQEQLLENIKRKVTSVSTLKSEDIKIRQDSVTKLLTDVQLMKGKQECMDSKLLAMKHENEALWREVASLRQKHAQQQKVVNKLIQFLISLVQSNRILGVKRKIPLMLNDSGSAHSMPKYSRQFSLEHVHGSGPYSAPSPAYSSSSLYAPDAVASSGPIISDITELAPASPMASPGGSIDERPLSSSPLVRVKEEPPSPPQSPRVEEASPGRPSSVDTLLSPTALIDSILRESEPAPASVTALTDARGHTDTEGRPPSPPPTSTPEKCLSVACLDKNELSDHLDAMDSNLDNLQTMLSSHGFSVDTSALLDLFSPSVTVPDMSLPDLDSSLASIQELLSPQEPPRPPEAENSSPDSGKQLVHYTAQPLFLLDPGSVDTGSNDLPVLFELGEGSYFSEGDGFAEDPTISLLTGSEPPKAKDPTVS
# Summary of the method: as §1
# [13] = biological target: T8, SPIC (Homo sapiens, UniProt Q8N5J4 1-248); conditions: protein: recombinant; tags: N-terminal GST; dsDNA, one strand shown
# T8 sequence: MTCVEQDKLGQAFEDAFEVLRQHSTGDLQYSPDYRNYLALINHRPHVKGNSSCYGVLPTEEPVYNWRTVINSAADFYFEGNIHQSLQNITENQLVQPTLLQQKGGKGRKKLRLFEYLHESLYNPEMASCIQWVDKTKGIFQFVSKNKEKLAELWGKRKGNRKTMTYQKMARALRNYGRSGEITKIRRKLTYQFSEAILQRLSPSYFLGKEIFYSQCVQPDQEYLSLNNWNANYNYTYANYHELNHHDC
# Summary of the method: as §1
# [14] = biological target: ELF4 (Homo sapiens, UniProt Q99607 1-663); conditions: protein: recombinant; tags: N-terminal GST; dsDNA, one strand shown
# Sequence of ELF4 (Q99607 whole entry): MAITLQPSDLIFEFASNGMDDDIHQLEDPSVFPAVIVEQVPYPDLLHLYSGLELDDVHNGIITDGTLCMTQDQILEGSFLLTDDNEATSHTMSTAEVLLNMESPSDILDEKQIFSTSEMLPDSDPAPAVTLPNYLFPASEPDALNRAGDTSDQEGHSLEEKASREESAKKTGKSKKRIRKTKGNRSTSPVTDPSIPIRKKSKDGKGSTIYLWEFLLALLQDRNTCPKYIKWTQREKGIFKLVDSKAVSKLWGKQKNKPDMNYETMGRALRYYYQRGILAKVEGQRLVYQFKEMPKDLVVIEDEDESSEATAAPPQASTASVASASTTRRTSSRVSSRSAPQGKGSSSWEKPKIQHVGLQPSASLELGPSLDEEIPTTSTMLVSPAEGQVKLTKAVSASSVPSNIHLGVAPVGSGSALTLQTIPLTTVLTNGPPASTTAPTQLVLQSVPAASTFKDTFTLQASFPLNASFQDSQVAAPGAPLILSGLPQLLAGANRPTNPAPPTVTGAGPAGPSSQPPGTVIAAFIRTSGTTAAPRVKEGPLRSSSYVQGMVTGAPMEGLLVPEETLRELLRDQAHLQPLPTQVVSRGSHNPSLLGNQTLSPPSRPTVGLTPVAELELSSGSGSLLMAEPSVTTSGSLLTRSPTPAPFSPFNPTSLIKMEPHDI
# Summary of the method: as §1
# [15] = biological target: T9, ELK4 (Homo sapiens, UniProt P28324-2 1-405); conditions: protein: recombinant; tags: N-terminal GST; dsDNA, one strand shown
# T9 sequence: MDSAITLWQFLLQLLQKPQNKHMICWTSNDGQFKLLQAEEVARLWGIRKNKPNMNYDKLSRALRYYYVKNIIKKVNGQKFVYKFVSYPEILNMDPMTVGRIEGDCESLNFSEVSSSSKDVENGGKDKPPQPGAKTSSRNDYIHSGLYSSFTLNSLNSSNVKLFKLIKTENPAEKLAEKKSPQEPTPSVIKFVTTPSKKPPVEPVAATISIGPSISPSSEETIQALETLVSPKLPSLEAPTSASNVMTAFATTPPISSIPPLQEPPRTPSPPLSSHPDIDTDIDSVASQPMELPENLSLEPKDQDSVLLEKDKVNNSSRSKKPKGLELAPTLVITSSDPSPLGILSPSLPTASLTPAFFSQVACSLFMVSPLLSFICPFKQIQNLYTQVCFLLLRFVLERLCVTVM
# Summary of the method: as §1
# [16] = biological target: T10, ETV2 (Homo sapiens, UniProt O00321 1-342); conditions: protein: recombinant; tags: N-terminal GST; dsDNA, one strand shown
# T10 sequence: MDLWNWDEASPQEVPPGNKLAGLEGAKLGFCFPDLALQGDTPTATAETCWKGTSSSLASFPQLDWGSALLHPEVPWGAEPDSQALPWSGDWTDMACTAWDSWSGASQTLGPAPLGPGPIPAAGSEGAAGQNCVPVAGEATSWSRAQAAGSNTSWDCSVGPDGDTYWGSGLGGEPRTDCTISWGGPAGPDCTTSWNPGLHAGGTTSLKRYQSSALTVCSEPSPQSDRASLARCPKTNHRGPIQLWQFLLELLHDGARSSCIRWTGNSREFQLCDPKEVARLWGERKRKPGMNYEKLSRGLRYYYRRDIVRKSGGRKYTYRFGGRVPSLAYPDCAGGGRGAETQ
# Summary of the method: as §1
# [17] = biological target: T11, ELF3 (Homo sapiens, UniProt P78545 1-371); conditions: protein: recombinant; tags: N-terminal GST; dsDNA, one strand shown
# T11 sequence: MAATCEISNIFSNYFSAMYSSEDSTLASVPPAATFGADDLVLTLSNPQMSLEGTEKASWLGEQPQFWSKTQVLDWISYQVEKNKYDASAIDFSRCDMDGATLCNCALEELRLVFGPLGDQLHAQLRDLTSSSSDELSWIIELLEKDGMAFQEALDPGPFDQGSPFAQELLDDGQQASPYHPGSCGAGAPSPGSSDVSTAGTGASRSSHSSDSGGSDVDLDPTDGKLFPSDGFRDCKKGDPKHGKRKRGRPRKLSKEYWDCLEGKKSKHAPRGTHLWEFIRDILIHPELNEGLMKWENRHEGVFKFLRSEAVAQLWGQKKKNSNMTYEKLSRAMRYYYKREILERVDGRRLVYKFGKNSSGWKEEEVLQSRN
# Summary of the method: as §1
# [18] = biological target: CRX (Homo sapiens, UniProt O43186 1-299); conditions: protein: recombinant; tags: N-terminal GST; dsDNA, one strand shown
# Sequence of CRX (O43186 whole entry): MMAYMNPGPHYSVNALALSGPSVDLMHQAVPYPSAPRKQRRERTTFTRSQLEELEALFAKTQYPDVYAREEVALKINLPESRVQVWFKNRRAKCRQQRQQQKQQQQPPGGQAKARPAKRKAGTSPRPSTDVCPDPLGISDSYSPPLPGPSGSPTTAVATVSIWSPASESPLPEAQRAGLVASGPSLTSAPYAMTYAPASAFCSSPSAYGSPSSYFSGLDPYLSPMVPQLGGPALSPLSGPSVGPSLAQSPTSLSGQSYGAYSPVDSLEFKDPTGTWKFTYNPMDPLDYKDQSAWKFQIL
# Summary of the method: as §1
# [19] = biological target: ETV1 (Homo sapiens, UniProt P50549 1-477); conditions: protein: recombinant; tags: N-terminal GST; dsDNA, one strand shown
# Sequence of ETV1 (P50549 whole entry): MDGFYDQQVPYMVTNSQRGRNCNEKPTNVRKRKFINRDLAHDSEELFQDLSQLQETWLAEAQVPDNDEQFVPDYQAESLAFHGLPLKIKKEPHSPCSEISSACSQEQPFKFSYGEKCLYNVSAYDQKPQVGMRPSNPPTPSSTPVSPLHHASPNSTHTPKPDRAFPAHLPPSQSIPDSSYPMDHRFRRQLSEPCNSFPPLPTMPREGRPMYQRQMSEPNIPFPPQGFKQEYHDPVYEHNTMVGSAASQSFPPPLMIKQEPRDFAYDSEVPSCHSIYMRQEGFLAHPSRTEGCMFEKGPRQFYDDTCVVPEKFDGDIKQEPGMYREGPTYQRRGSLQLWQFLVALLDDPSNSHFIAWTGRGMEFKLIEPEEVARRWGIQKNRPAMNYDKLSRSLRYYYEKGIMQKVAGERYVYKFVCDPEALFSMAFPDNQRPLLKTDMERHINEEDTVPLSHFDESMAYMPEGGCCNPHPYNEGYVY
# Summary of the method: as §1
sequence,measurement,setting,value
CTTACA,binding signal,[1],"1.28 fold enrichment (6-mer frequency, TF over GST control)"
same,binding signal,[2],"1.3 fold enrichment (6-mer frequency, TF over GST control)"
same,binding signal,[3],"1.32 fold enrichment (6-mer frequency, TF over GST control)"
same,binding signal,[4],"1.21 fold enrichment (6-mer frequency, TF over GST control)"
same,binding signal,[5],"1.24 fold enrichment (6-mer frequency, TF over GST control)"
same,binding signal,[6],"1.33 fold enrichment (6-mer frequency, TF over GST control)"
same,binding signal,[7],"1.22 fold enrichment (6-mer frequency, TF over GST control)"
same,binding signal,[8],"1.21 fold enrichment (6-mer frequency, TF over GST control)"
same,binding signal,[9],"1.24 fold enrichment (6-mer frequency, TF over GST control)"
same,binding signal,[10],"1.18 fold enrichment (6-mer frequency, TF over GST control)"
same,binding signal,[11],"1.31 fold enrichment (6-mer frequency, TF over GST control)"
same,binding signal,[12],"1.31 fold enrichment (6-mer frequency, TF over GST control)"
same,binding signal,[13],"1.27 fold enrichment (6-mer frequency, TF over GST control)"
same,binding signal,[14],"1.25 fold enrichment (6-mer frequency, TF over GST control)"
same,binding signal,[15],"1.3 fold enrichment (6-mer frequency, TF over GST control)"
same,binding signal,[16],"1.28 fold enrichment (6-mer frequency, TF over GST control)"
same,binding signal,[17],"1.41 fold enrichment (6-mer frequency, TF over GST control)"
same,binding signal,[18],"1.6 fold enrichment (6-mer frequency, TF over GST control)"
same,binding signal,[19],"1.24 fold enrichment (6-mer frequency, TF over GST control)"
